Results filed as inconclusive are left out. The source made the active and inactive calls. Unless noted, the call rests on the fitted dose curve.
How the values were obtained:
[1] = target: Bile acid receptor (Homo sapiens) (UniProt Q96RI1); experiment: qHTS assay for small molecule antagonists of farnesoid X receptor signaling (AID 588526); further: on the % scale 0 is the no-effect control and ±100 the full control effect
Summary of the method: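 Beta-lactamase reporter antagonist mode: HEK293T FXR-UAS-bla cells, titrated compound, CDCA stimulation, 16 h 37 C, CCF4 dye 2 h RT. Data normalized to CDCA 50 uM and DMSO; Hill-fit IC50.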

[2] = target: Bile acid receptor (Homo sapiens) (UniProt Q96RI1); experiment: qHTS assay for small molecule agonists of farnesoid X receptor signaling (AID 588527); conditions: HEK293T FXR-UAS-bla, beta-lactamase ratio, 16 h; activation: stronger effect = higher value;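 further: series mostly up to about 77 µM; 0% = vehicle basal and 100% = reference agonist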
Summary of the method: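 Agonist-mode beta-lactamase reporter in GeneBLAzer FXR-UAS-bla HEK293T cells, titration up to 92 uM, 16 h exposure at 37 C, CCF4 fluorescence. Response scaled to DMSO (0%) and 100 uM chenodeoxycholic acid (100%), then Hill-fitted for EC50 and efficacy.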

[3] = target: Peroxisome proliferator-activated receptor delta (Homo sapiens) (UniProt Q03181); experiment: qHTS assay for small molecule antagonists of peroxisome proliferator-activated receptor delta signaling (AID 588535; active means well fitted inhibition curve with a large enough effect in the signal ratio, with a control signal flat, not every such curve was filed as active; the % refers to the signal ratio)
Chain of Peroxisome proliferator-activated receptor delta (Homo sapiens) (Q03181 whole entry, looked up): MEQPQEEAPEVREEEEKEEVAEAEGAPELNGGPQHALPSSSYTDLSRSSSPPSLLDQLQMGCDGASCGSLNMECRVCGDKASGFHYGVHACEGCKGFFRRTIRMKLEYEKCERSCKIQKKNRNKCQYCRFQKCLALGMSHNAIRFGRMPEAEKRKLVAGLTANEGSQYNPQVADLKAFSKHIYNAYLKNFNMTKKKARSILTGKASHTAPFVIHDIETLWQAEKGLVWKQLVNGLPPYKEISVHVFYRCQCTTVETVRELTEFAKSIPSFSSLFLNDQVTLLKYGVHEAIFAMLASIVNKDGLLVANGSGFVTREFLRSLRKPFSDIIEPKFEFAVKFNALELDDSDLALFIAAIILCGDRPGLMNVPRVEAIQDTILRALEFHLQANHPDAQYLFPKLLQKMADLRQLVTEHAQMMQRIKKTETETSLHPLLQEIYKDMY
Summary of the method: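 Antagonist-mode qHTS using GeneBLAzer PPAR-delta-UAS-bla HEK293T cells; compound exposure 18 hrs at 37 C over a titration. Ratiometric CCF4 fluorescence at 460/530 nm; concentration-response points fitted to the Hill equation.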

[4] = target: Vitamin D3 receptor (Homo sapiens) (UniProt P11473); experiment: qHTS assay for small molecule agonists of vitamin D receptor signaling (AID 588543);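 further: 0% = DMSO basal and 100% = reference agonist control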
Chain of Vitamin D3 receptor (Homo sapiens) (P11473 whole entry, looked up): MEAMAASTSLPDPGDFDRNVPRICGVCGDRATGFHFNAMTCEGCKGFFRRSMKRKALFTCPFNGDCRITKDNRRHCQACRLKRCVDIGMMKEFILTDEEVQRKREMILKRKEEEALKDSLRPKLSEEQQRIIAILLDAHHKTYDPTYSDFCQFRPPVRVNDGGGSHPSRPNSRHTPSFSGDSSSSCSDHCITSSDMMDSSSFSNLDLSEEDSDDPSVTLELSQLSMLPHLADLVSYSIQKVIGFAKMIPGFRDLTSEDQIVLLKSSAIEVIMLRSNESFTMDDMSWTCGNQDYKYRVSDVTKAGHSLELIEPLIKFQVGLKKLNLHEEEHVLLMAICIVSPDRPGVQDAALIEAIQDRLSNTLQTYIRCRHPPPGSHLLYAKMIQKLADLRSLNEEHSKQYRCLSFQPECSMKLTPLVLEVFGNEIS
Summary of the method: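 Agonist-mode beta-lactamase reporter: HEK293T VDR-UAS-bla cells in charcoal-stripped 2% FBS, compound series 16 h 37 C, CCF4 2 h RT. EC50 from Hill fit, scaled against DMSO and 50 nM calcitriol control.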

[5] = target: Glucocorticoid receptor (Homo sapiens) (UniProt P04150); experiment: qHTS assay for small molecule agonists of glucocorticoid receptor signaling (AID 588532; active means well fitted curve in the direction sought with a large enough effect in the signal ratio, with a control signal flat; the % refers to the signal ratio;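 further: 100% = dexamethasone at 0.1 µM and 0% = DMSO only wells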); conditions: HeLa MMTV-bla, beta-lactamase ratio, agonist, 18 h; activation: stronger effect = higher value, percent of dexamethasone control, DMSO zero
Chain of Glucocorticoid receptor (Homo sapiens) (P04150 whole entry, looked up): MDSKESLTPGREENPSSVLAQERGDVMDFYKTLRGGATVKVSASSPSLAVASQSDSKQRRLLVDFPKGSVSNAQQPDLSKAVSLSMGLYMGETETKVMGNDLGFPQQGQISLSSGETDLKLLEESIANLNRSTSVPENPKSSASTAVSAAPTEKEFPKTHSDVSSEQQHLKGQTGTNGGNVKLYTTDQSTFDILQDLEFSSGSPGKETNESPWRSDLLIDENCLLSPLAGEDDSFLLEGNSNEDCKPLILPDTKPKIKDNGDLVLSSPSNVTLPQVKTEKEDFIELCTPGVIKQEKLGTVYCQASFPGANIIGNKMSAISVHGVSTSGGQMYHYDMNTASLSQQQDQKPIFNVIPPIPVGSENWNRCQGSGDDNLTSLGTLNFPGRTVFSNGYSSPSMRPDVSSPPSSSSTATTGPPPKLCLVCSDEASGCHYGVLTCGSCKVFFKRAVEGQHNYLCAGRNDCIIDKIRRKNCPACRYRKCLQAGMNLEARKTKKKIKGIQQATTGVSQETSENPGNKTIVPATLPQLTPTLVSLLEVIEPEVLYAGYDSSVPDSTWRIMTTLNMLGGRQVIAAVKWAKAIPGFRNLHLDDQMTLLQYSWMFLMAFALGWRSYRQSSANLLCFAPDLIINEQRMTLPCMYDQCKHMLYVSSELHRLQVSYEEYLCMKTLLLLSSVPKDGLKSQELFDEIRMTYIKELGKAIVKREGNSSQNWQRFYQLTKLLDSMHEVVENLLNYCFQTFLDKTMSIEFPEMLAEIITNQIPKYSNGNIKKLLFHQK
Summary of the method: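 Quantitative HTS using CellSensor MMTV-bla HeLa cells in charcoal/dextran-treated serum; compounds tested up to 92 uM. After 18 h at 37 C, CCF4 dye reported reporter induction.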

[6] = target: Glucocorticoid receptor (Homo sapiens) (UniProt P04150); experiment: qHTS assay for small molecule antagonists of glucocorticoid receptor signaling (AID 588533; active means well fitted inhibition curve with a large enough effect in the signal ratio, with a control signal flat, not every such curve was filed as active; the % refers to the signal ratio;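 further: cells stimulated with 2 nM dexamethasone as agonist; on the % scale 0 is the no-effect control and ±100 the full control effect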)
Summary of the method: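 Antagonist-mode qHTS: compound titrations added to GRE-bla HeLa cells, then dexamethasone 2 nM final; 18 h, 37 C. CCF4 FRET fluorescence normalized to dexamethasone and DMSO; IC50 from Hill fit.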

[7] = qHTS assay for small molecule agonists of retinoid X receptor alpha signaling (AID 588544); conditions: HEK293T RXRa-UAS-bla, beta-lactamase reporter, 18 h; 530 nm emission
[8] = qHTS assay for small molecule agonists of the antioxidant response element (ARE) signaling pathway (AID 651741; active means well fitted activation curve with a large enough effect in the signal ratio; the % refers to the signal ratio; further: potency means the concentration at half of the fitted maximal effect; on activation: % of control where 0% means no effect)
Summary of the method: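 Agonist activity is measured as ARE-driven beta-lactamase expression in a stable HepG2 reporter line, using 16 h compound treatment at 37 C and a FRET substrate fluorescence readout after 2 h.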

[9] = qHTS assay for small molecule activators of the nuclear factor-kappa B (NF-kB) signaling pathway (AID 651749; active means well fitted activation curve with a large enough effect in the signal ratio; the % refers to the signal ratio; further: series mostly up to about 77 µM; % of control where 0% means no effect); conditions: NF-kB-bla ME-180 cells, beta-lactamase FRET ratio, 16 h; activation: stronger effect = higher value
Summary of the method: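 FRET-based beta-lactamase detection in ME-180 cells reports NF-kB response-element-driven transcription following overnight (16 hr) compound treatment.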

[10] = qHTS assay for small molecule activators of the human pregnane X receptor (PXR) signaling pathway (AID 720659; call rule not given here; further: 0% is about no effect)
[11] = target: Androgen receptor (Homo sapiens) (UniProt P10275); experiment: qHTS assay for small molecule agonists of androgen receptor signaling (AID 588515; active means well fitted curve in the direction sought with a large enough effect in the signal ratio, with a control signal flat; the % refers to the signal ratio; further: on the % scale 0 is the no-effect control and ±100 the full control effect); conditions: AR-UAS-bla HEK293, beta-lactamase ratio, agonist 16 h; stronger effect = higher value
Chain of Androgen receptor (Homo sapiens) (P10275 whole entry, looked up): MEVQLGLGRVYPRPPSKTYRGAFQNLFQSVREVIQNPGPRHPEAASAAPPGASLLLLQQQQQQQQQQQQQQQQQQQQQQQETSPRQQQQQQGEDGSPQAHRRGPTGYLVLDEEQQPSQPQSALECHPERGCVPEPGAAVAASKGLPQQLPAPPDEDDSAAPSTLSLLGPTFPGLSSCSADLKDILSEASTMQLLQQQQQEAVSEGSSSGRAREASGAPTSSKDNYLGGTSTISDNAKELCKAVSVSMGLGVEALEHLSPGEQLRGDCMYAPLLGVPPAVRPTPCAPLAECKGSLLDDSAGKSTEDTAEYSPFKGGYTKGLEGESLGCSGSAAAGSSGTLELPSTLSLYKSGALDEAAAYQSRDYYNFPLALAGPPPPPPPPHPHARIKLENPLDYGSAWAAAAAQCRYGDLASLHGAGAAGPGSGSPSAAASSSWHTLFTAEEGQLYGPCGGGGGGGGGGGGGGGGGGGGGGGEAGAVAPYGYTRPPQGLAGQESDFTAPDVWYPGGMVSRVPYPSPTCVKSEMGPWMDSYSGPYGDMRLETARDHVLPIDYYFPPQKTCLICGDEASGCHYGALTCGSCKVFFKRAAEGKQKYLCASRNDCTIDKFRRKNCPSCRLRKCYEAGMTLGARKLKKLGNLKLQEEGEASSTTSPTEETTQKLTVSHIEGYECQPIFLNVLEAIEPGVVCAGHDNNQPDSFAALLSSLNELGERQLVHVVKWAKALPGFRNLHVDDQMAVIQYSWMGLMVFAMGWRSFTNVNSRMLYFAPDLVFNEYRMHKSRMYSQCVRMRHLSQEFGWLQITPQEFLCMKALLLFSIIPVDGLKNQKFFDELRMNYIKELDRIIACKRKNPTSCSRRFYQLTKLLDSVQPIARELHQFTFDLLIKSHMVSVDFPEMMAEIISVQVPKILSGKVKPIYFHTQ
Summary of the method: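 Stimulation of an AR-responsive β-lactamase reporter in GripTite HEK293 cells was measured after 16 h compound exposure at 37 °C, via CCF4 fluorescence after 2 h RT. EC50 from Hill fits, normalized to R1881 at 30 nM.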

[12] = target: Androgen receptor (Homo sapiens) (UniProt P10275); experiment: qHTS assay for small molecule antagonists of androgen receptor signaling (AID 588516; active means well fitted curve in the direction sought with a large enough effect in the signal ratio, with a control signal flat, not every such curve was filed as active; the % refers to the signal ratio; further: on the % scale 0 is the no-effect control and ±100 the full control effect)
Summary of the method: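 Antagonist mode: inhibition of R1881-stimulated (10 nM final) bla reporter in GeneBLAzer AR HEK 293 cells, 16 h at 37C, compounds titrated. IC50 and efficacy from Hill-equation fits of 405/460–530 nm FRET ratios.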

Chain of Bile acid receptor (Homo sapiens) (Q96RI1 whole entry, looked up): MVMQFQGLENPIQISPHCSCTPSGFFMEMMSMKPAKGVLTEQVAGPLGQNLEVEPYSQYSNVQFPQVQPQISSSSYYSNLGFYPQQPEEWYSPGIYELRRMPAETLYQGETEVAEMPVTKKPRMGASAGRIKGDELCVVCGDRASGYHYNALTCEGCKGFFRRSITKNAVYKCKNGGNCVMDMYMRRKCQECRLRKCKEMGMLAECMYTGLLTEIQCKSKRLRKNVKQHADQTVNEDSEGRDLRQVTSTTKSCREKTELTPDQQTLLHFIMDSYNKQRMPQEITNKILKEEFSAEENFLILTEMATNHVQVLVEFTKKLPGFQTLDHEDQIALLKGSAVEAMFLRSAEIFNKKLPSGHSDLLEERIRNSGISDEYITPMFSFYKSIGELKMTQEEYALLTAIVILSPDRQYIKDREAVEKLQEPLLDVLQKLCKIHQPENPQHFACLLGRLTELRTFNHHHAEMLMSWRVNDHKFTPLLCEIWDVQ

Cc1c(COC(=O)C2C(/C=C(\Cl)C(F)(F)F)C2(C)C)cccc1-c1ccccc1 (stereo not drawn)
inactive: Potency [1] | activation [2] 2.08% | Potency [3] | outcome [4]

CCCCC(CC)C(=O)Cl (stereo not drawn)
-20.2%: max response [7]
inactive: Potency [1] | activation [2] -2.28% | activation [5] -0.757% | Potency [6] | Potency [3] | Potency [8] | activation [9] -0.95% | outcome [10]

CCC(C)n1c(=O)[nH]c(C)c(Br)c1=O (stereo not drawn)
inactive: Potency [1] | activation [2] 2.99% | activation [9] 0.0195% | outcome [10]
0.805%: max response [7]

Cn1cc(-c2ccccc2)c(=O)c(-c2cccc(C(F)(F)F)c2)c1
inactive: activation [5] -15.3% | Potency [6] | Potency [3] | activation [9] -0.874%

CCOP(=O)(O)C(N)=O
inactive: Potency [1] | activation [2] 3.28% | activation [5] 4.17% | Potency [6] | outcome [4] | Potency [8] | outcome [10]
-12.7%: max response [7]

CCNc1nc(NCC)nc(SC)n1
-4.09%: max response [7]
inactive: activation [5] -3.89% | Potency [6] | outcome [4] | activation [9] 0.586% | outcome [10]

CCNP(=S)(OC)O/C(C)=C/C(=O)OC(C)C (stereo not drawn)
inactive: activation [5] -6.1% | Potency [6]

CNC(=O)Oc1cc(C)cc(C(C)C)c1
-15.4%: max response [7]
inactive: Potency [3] | outcome [4] | outcome [10]

CCSCc1ccccc1OC(=O)NC
inactive: Potency [1] | activation [2] 3.09% | activation [5] 1.02% | Potency [6] | outcome [4]
-16.4%: max response [7]

CNC(=O)Oc1cccc2c1OC(C)(C)C2O (stereo not drawn)
active: Potency [8] 54.5 µM
inactive: activation [11] 3.8% | Potency [12] | Potency [1] | activation [5] 12.4% | Potency [6] | outcome [4] | activation [9] 0.725% | outcome [10]
-10.1%: max response [7]

From PubChem BioAssay (NCATS)
